The text below walks through data of PubChem BioAssay (NCATS).

Assay [1] deals with Peroxisome proliferator-activated receptor gamma (Homo sapiens) (UniProt P37231). Kind of assay: qHTS assay for small molecule antagonists of peroxisome proliferator-activated receptor gamma signaling (AID 588537; active means well fitted inhibition curve with a large enough effect in the signal ratio, with a control signal flat, not every such curve was filed as active; the % refers to the signal ratio; further: potency means the concentration at half of the fitted maximal effect). In short, it runs like this: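 Compounds are tested as concentration series for inhibition of rosiglitazone-driven (50 nM) reporter expression in GeneBLAzer PPAR-gamma-UAS-bla HEK293 cells. After 16 h at 37 C, CCF4 substrate is added for 2 h at room temperature and blue/green fluorescence is measured.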
(Quantitative high-throughput screening tests each substance at several concentrations.)

Assay [2] addresses Vitamin D3 receptor (Homo sapiens) (UniProt P11473). Briefly: qHTS assay for small molecule agonists of vitamin D receptor signaling (AID 588543; calls by dose curve;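 further: 0% = DMSO basal and 100% = reference agonist control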). In outline: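 GeneBLAzer VDR-UAS-bla HEK293T cells in 2% charcoal-stripped FBS medium were dosed with compound titrations for 16 h at 37 °C; CCF4 β-lactamase readout (405 nm ex, 460/530 nm em). EC50 and efficacy from Hill fits, normalized to 50 nM calcitriol (100%) and DMSO (0%).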

In assay [3] the target is Thyroid hormone receptor beta (Homo sapiens) (UniProt P10828). Kind of assay: qHTS assay for small molecule agonists of thyroid hormone receptor beta signaling (AID 588545; calls by dose curve;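 further: 0% = DMSO only and 100% = 10 nM T3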). In short, it runs like this: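 TR-UAS-bla-GripTite HEK 293 cells in medium with 2% charcoal/dextran FBS, 0.1 mM NEAA and 1 mM sodium pyruvate were treated with titrated compounds for 18 hrs at 37 C. Beta-lactamase reporter was read with CCF4 dye (ex 405, em 460/530 nm); EC50 from Hill fits.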

A short description of assay [4]: qHTS assay for small molecule agonists of the antioxidant response element (ARE) signaling pathway (AID 651741; active means well fitted activation curve with a large enough effect in the signal ratio; the % refers to the signal ratio; further: potency means the concentration at half of the fitted maximal effect). In short, it runs like this:
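Reporter: beta-lactamase under ARE, stably in HepG2. Exposure: 16 h, 37 C, compounds delivered in DMSO by pin tool after 5 h cell preincubation. Readout: FRET substrate fluorescence after 2 h at RT.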

Assay [5] is described as follows: qHTS assay for small molecule activators of the p53 signaling pathway (AID 651743; active means well fitted activation curve with a large enough effect in the signal ratio, not every such curve was filed as active; the % refers to the signal ratio; further: potency means the concentration at half of the fitted maximal effect; on activation: series mostly up to about 92 µM; % of control where 0% means no effect). Conditions: HCT-116 p53RE-bla, beta-lactamase FRET ratio, 16 h; activation: stronger effect = higher value. In short, it runs like this:
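Agonist-mode quantitative HTS in HCT-116 cells carrying a p53-response-element beta-lactamase reporter; 16 h compound treatment at 37 C, then FRET substrate loading for 2 h at room temperature and fluorescence read.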

The nature of assay [6]: qHTS assay for small molecule activators of the nuclear factor-kappa B (NF-kB) signaling pathway (AID 651749; active means well fitted activation curve with a large enough effect in the signal ratio; the % refers to the signal ratio; further: series mostly up to about 77 µM; % of control where 0% means no effect). Particulars: NF-kB-bla ME-180 cells, beta-lactamase FRET ratio, 16 h; activation: stronger effect = higher value. In outline: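 Human ME-180 cervical cells with an NF-kB-bla construct; compounds added via 23 nL pin transfer, DMSO as vehicle; incubation 16 hr. Reporter activity measured by FRET disruption.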

The target in assay [7] is Peroxisome proliferator-activated receptor alpha (Homo sapiens) (UniProt Q07869). Briefly: qHTS assay for small molecule agonists of the peroxisome proliferator-activated receptor alpha (PPARalpha) signaling pathway (AID 651778). Further: % of control where 0% means no effect. Conditions: PathHunter PPARalpha complementation, chemiluminescence, 6 h; max response: stronger effect = higher value. In short, it runs like this:
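Cells plated at 2,000/well and held overnight at 37 C, 5% CO2, then compound added by pin tool for 6 hr; after PathHunter detection reagent and 60 min at room temperature, chemiluminescence from enzyme complementation was read.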

The nature of assay [8]: qHTS assay for small molecule agonists of the antioxidant response element (ARE) signaling pathway measured by Nrf2-dependant transcriptional activity (AID 720636; active means well fitted curve in the direction sought with a large enough effect in the repeat runs; an effect the other way counts as inactive or inconclusive;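 further: HepG2 cells with an ARE-driven luciferase reporter; % of control where 0% means no effect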). In short, it runs like this:
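First, ARE-luc HepG2 cells attached for 6 hr at 37 C in 1% dialyzed FBS medium. Next, compound or DMSO was added and incubated 16 hr. Finally, ONE-Glo reagent was added and luminescence measured after 30 min.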

Assay [9] in a line: qHTS assay for cell viability of HEK293 cells (AID 743288). Further: on the % scale 0 is the no-effect control and ±100 the full control effect; nearly all actives have a fitted effect of over 50% in size. Particulars: ATP luminescence (CellTiter-Glo), 18 h; max response: stronger effect = lower value. In outline: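 After 18 h compound exposure at 37 C, parental HEK293 cells (2,000/well) are lysed with CellTiter-Glo and luminescence is read following 30 min at room temperature.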
Assay [10] is described as follows: qHTS assay for cell viability of the p53RE-bla HCT-116 cell line (AID 743292). Further: on the % scale 0 is the no-effect control and ±100 the full control effect; nearly all actives have a fitted effect of over 55% in size. In short, it runs like this:
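Quantitative high-throughput format: compounds in DMSO were pinned onto p53RE-bla HCT-116 cells (4,000/well) and incubated 16 h at 37 C. Total intracellular ATP, read by CellTiter-Glo luminescence, reflects viable cell number.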

Assay [11] concerns the target Nuclear receptor subfamily 1 group I member 2 (Rattus norvegicus) (UniProt Q9R1A7). Kind of assay: qHTS assay for small molecule activators of the rat pregnane X receptor (rPXR) signaling pathway (AID 651751; call rule not given here; further: 0% is about no effect). Particulars: rPXR reporter cells, luciferase (One-Glo), 24 h.
The target of assay [12] is Cytochrome P450 3A4 (Homo sapiens) (UniProt P08684). Briefly: qHTS Assay for Activators of Cytochrome P450 3A4 (AID 885). Further: nearly all actives have a fitted effect of over 65% in size. In short, it runs like this: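 Using 20nM recombinant human CYP3A4 in potassium phosphate (200mM), substrate Luciferin-PPXE at 25uM, luminescent luciferin detection followed a 60-min RT NADPH reaction; data scaled to 57 uM ketoconazole.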
Assay [13] addresses Peroxisome proliferator-activated receptor delta (Homo sapiens) (UniProt Q03181). Briefly: qHTS assay for small molecule agonists of peroxisome proliferator-activated receptor delta signaling (AID 588534; calls by dose curve;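 further: 0% = DMSO basal wells and 100% = positive control agonist at 10 µM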). In short, it runs like this: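 Agonist-mode beta-lactamase reporter readout (CCF4 dye, 2 h at RT) after 18 h at 37 °C exposure to a titration; Hill-equation fitting gave EC50 and maximal response.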

For assay [14], the target named is Nuclear receptor ROR-gamma (Homo sapiens) (UniProt P51449). Kind of assay: qHTS assay for small molecule antagonists of the retinoid-related orphan receptor gamma (ROR-gamma) signaling pathway (AID 651802).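 Further: CHO cells with doxycycline-induced ROR-gamma expression; luciferase reporter luminescence driven by ROR response element; series mostly up to about 92 µM; on the % scale 0 is the no-effect control and ±100 the full control effect; nearly all actives have a fitted effect of over 60% in size.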 In outline: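 Luminescence (One-Glo, 30 min RT) measured 16 h after compound addition and doxycycline induction at 37C. Reporter: RORE-luciferase under TET-inducible ROR-gamma in CHO cells.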

The nature of assay [15]: qHTS assay for environmental chemicals that activate the Aryl hydrocarbon Receptor (AhR) signaling pathway (AID 651777). Further: nearly all actives have a fitted effect of over 15% in size. Further: potency means the concentration at half of the fitted maximal effect. On activation: % of control where 0% means no effect. Particulars: 1A2-DRE human hepatoma cells, luciferase, 24 h; activation: stronger effect = higher value. In outline:
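AhR activation is scored as a rise in luciferase from a stable DRE–CYP1A2 promoter construct in human hepatoma cells. Treatment lasts 24 hr at 37 C; detection uses One-Glo after 30 min at room temperature.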

Assay [16] has as its target Cytochrome P450 3A4 (Homo sapiens) (UniProt P08684). Kind of assay: qHTS Assay for Inhibitors and Substrates of Cytochrome P450 3A4 (AID 884). Further: potency means the concentration at half of the fitted maximal effect; nearly all actives have a fitted effect of over 50% in size. In short, it runs like this:
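Luminescent readout of luciferin produced by CYP3A4 (20 nM) dealkylation of Luciferin-PPXE, 25 uM (its KM). NADPH-driven reaction ran 60 min at RT after 10 min compound preincubation; data scaled to 57 uM ketoconazole as 100% inhibition.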

Assay [17] addresses Peroxisome proliferator-activated receptor gamma (Homo sapiens) (UniProt P37231). Kind of assay: qHTS assay for small molecule agonists of peroxisome proliferator-activated receptor gamma signaling (AID 588536; active means well fitted curve in the direction sought with a large enough effect in the signal ratio, with a control signal flat, not every such curve was filed as active; the % refers to the signal ratio;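 further: 0% = DMSO basal wells and 100% = rosiglitazone at 2 µM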). In outline:
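Using GeneBLAzer HEK293 cells, response was quantified by CCF4 fluorescence and normalized between basal DMSO (0%) and rosiglitazone 2 uM (100%); curves yielded half-maximal stimulation concentration and efficacy.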

The nature of assay [18]: qHTS assay for small molecule agonists of retinoid X receptor alpha signaling (AID 588544; calls by dose curve;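 on activation: 0% = DMSO basal wells and 100% = reference agonist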). Conditions: HEK293T RXRa-UAS-bla, beta-lactamase reporter, 18 h; 530 nm emission.
For assay [19], the target named is Retinoic acid receptor RXR-alpha (Homo sapiens) (UniProt P19793). The assay is described as above.
Assay [20] in a line: qHTS assay for small molecule antagonists of retinoid X receptor alpha signaling (AID 588546; active means well fitted inhibition curve with a large enough effect in the signal ratio, with a control signal flat, not every such curve was filed as active; the % refers to the signal ratio;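 further: cells stimulated with 9-cis-retinoic acid as agonist; on the % scale 0 is the no-effect control and ±100 the full control effect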). Particulars: HEK293T RXRa-UAS-bla, beta-lactamase ratio, antagonist mode; measured here: W530 green channel, cytotoxicity proxy. In outline: (§1)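 Beta-lactamase reporter inhibition, read as CCF4 fluorescence ratio (ex 405, em 460/530 nm) after 2 h at RT. HEK293T UAS-bla cells, 2500/well, were stimulated with 9-cis-RA at 500 or 100 nM final alongside test compound for 18 h at 37 C.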

The target in assay [21] is Retinoic acid receptor RXR-alpha (Homo sapiens) (UniProt P19793). The assay is described as above. Particulars: HEK293T RXRa-UAS-bla, beta-lactamase ratio, antagonist mode. In short, it runs like this: as §1
Assay [22] has as its target Thyroid hormone receptor beta (Homo sapiens) (UniProt P10828). Briefly: qHTS assay for small molecule antagonists of thyroid hormone receptor beta signaling (AID 588547; active means well fitted inhibition curve with a large enough effect in the signal ratio, with a control signal flat, not every such curve was filed as active; the % refers to the signal ratio;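 further: cells stimulated with 0.4 nM T3 agonist during compound exposure; series mostly up to about 77 µM; on the % scale 0 is the no-effect control and ±100 the full control effect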). Conditions: TR-UAS-bla HEK293, beta-lactamase ratio, antagonist mode, 18 h. In outline: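 TR-UAS-bla GripTite HEK293 cells in 2% charcoal/dextran FBS medium were preincubated 4 h at 37 C, given compound (0.59 nM to 92 uM) plus 0.4 nM T3 (final) for 18 h, then CCF4 for 2 h at RT; Hill fit gave IC50.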

Assay [23] in a line: qHTS assay for small molecule agonists of the antioxidant response element (ARE) signaling pathway measured by Nrf2-dependant transcriptional activity - cell viability counter screen (AID 720653; active means well fitted curve in the direction sought with a large enough effect in the repeat runs; an effect the other way counts as inactive or inconclusive; further: on the % scale 0 is the no-effect control and ±100 the full control effect). Particulars: ARE-bla HepG2 viability, CellTiter-Glo ATP luminescence, 16 h; max response: stronger effect = lower value. In short, it runs like this: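 ARE-bla HepG2 cells (2,000/well) rested 5 hrs at 37C/5% CO2, then exposed to compounds in DMSO for 16 hrs. Viability was read in the same wells as intracellular ATP by luminescence, 30 min at room temperature after reagent addition.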

Each structure is given as a SMILES string. Records with an inconclusive call do not appear. Active and inactive are the calls of the source. Unless noted, the call rests on the fitted dose curve; in most records, active means well fitted curve in the direction sought with a large enough effect; inconclusive means small, poorly fitted or top-dose-only effect, or another doubt; inactive means no such curve, though single readings can be large; an effect the other way counts as inactive or inconclusive.

Peroxisome proliferator-activated receptor gamma (Homo sapiens), sequence (P37231 whole entry, looked up): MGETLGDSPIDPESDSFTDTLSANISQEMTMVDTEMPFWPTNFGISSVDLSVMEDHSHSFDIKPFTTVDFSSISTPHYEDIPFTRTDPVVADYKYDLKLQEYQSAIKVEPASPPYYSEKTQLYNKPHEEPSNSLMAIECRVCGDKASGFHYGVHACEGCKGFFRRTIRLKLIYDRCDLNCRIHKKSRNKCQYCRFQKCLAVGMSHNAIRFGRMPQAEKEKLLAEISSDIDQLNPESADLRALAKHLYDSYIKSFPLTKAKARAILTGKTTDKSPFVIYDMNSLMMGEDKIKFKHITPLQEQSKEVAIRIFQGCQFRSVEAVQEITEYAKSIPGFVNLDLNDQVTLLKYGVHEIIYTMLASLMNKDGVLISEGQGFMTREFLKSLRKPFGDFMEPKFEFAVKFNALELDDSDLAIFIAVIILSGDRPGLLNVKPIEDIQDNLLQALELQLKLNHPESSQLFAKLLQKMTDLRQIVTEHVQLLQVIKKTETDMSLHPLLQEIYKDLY
Cytochrome P450 3A4 (Homo sapiens), sequence (P08684 whole entry, looked up): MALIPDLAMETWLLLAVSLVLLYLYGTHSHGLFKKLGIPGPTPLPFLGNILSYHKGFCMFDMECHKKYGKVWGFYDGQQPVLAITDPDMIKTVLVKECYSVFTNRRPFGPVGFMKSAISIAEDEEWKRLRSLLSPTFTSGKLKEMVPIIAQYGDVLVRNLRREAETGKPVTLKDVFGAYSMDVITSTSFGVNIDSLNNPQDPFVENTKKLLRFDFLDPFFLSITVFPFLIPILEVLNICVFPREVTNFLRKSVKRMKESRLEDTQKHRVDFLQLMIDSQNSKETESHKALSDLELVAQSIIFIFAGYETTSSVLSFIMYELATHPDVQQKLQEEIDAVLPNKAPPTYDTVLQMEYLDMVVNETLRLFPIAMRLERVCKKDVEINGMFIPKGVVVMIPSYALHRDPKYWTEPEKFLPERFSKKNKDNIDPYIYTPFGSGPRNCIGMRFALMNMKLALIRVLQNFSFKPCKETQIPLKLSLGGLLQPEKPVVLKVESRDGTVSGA
Thyroid hormone receptor beta (Homo sapiens), sequence (P10828 whole entry, looked up): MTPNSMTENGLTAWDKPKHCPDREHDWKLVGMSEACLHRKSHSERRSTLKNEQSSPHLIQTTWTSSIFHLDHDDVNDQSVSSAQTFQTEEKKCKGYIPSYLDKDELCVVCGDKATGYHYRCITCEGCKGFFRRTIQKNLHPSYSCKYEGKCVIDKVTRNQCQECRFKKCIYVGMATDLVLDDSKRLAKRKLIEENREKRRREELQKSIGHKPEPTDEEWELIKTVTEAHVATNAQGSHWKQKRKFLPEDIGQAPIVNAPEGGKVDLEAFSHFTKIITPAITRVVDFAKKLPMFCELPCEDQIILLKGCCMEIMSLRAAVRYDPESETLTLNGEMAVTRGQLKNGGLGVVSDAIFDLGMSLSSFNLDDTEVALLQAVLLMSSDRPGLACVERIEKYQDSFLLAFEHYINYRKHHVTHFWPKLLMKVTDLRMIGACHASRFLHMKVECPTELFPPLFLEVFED
Peroxisome proliferator-activated receptor delta (Homo sapiens), sequence (Q03181 whole entry, looked up): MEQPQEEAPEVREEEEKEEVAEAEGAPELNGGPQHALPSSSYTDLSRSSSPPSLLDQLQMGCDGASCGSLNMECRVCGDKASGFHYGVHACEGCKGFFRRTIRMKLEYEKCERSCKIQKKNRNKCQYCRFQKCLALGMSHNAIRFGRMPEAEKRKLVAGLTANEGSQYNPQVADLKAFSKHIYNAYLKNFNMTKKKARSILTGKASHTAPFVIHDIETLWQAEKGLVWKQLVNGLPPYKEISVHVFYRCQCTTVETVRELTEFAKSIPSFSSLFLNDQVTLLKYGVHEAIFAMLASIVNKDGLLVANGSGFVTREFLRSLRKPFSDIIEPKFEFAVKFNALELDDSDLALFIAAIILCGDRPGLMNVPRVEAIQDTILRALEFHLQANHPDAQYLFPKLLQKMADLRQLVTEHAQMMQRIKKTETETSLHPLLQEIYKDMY
Nuclear receptor ROR-gamma (Homo sapiens), sequence (P51449 whole entry, looked up): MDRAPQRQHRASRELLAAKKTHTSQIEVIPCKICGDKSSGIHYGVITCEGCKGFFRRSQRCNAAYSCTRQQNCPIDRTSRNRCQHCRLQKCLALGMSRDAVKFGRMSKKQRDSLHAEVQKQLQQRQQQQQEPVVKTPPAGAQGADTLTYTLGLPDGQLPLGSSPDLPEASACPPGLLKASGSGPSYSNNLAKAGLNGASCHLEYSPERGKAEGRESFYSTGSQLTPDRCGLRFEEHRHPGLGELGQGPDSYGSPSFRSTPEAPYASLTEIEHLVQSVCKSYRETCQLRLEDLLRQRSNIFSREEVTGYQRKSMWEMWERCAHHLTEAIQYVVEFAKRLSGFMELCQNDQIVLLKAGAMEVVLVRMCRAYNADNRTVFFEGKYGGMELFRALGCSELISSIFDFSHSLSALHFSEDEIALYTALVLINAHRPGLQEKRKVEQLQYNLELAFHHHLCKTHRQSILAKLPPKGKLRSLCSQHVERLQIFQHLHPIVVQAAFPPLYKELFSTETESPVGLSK
Retinoic acid receptor RXR-alpha (Homo sapiens), sequence (P19793 whole entry, looked up): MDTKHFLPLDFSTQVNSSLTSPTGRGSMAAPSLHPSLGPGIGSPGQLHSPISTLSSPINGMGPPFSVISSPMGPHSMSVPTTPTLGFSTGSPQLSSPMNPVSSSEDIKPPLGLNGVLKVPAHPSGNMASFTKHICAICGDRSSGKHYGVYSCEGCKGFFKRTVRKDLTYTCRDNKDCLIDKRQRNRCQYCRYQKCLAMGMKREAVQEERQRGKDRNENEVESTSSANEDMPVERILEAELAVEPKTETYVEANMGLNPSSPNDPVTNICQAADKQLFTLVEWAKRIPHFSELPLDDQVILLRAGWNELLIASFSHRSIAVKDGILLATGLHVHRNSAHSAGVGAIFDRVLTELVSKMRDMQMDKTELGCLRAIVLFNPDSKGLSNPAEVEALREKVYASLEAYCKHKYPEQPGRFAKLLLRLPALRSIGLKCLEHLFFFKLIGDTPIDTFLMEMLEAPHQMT
Peroxisome proliferator-activated receptor alpha (Homo sapiens), sequence (Q07869 whole entry, looked up): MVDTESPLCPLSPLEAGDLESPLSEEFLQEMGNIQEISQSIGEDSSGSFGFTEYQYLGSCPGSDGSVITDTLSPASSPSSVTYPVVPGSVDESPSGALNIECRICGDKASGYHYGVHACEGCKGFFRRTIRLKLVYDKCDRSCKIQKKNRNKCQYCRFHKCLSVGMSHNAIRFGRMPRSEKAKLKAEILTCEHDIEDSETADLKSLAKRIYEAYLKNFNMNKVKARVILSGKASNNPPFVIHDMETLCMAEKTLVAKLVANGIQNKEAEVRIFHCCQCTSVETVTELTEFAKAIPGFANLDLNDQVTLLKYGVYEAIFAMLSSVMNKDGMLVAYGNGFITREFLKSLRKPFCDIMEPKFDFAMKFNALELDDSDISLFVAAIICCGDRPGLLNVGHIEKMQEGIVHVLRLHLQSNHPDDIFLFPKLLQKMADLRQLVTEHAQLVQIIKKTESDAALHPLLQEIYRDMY
Vitamin D3 receptor (Homo sapiens), sequence (P11473 whole entry, looked up): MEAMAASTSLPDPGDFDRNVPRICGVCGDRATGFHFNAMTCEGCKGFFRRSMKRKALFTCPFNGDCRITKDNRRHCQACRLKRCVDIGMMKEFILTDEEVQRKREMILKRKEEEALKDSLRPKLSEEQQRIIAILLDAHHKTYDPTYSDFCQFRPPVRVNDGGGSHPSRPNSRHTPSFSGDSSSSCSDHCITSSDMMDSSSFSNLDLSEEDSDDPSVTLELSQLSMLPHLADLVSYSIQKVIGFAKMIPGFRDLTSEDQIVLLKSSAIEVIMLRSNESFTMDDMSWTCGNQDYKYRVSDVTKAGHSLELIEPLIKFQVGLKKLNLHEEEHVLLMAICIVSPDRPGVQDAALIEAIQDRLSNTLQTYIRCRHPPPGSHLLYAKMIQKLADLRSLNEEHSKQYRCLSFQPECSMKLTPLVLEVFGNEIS
Nuclear receptor subfamily 1 group I member 2 (Rattus norvegicus), sequence (Q9R1A7 whole entry, looked up): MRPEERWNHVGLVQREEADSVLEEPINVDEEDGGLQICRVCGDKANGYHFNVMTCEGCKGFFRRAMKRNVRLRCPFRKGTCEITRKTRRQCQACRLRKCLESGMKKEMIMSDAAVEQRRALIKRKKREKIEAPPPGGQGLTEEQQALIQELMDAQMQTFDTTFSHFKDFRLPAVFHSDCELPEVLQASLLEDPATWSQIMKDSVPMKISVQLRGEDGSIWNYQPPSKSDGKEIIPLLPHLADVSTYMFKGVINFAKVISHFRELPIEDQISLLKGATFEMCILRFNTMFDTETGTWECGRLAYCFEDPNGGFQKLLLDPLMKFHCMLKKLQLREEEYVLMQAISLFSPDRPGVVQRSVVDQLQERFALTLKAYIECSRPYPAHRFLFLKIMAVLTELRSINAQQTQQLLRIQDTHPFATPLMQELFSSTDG

As for `CON=C(C(=O)OC)c1ccccc1CO/N=C(\C)c1cccc(C(F)(F)F)c1`, the Potency was 35.5 µM (active) in [1], 8.63 µM (active) in [4] and 5.01 µM (active) in [5]. Besides, the compound was classed as inactive in assay [2]. Besides, the Potency entry in assay [3], in assay [8] and in [10] was “inactive” each time. For the same compound, in [6], the activation was 3.5% (inactive). Further, the max response in [7] is 3.69% (inactive); in [9], -22.9% (inactive); in assay [11], -14.4% (inactive).

Regarding `Cc1ccc(N)cc1[N+](=O)[O-]`, the Potency entry in assay [12] is “inactive”. Moreover, the outcome in assay [13] was inactive.

For `O=NO`, the result in assay [13] was inactive. Moreover, in assay [14], the Potency entry was “inactive”.

On to `CO`, for which the compound was classed as inactive in assay [13]. Moreover, the Potency in [4] was 42.2 µM (active).

As for `C=CCCC`, the result in assay [13] was inactive. Further, the values for the Potency in assay [4] and in assay [15] were 66.8 µM (active) and 22.4 µM (active), respectively.

Take `C=CCn1c(=O)n(CC=C)c(=O)n(CC=C)c1=O`: the Potency in assay [16] was 10 µM (active). Further, the Potency result in [12] is “inactive”. Moreover, the outcome in assay [13] was inactive.

For the compound `CC(C)NC(=O)N1CC(=O)N(c2cc(Cl)cc(Cl)c2)C1=O`, the Potency entry in [17], in [19], in [3] and in [10] was “inactive” throughout. For the same compound, the Potency in [1] is 44.7 µM (active). The max response in assay [18] was 21.2%; in assay [20], 11.6%; in assay [21], -6.64% (inactive); in assay [23], 1.07% (inactive); in [9] it was -6.95% (inactive). In assay [22], the activity change % (negative = inhibition) is 4.77% (inactive). For the same compound, the activation is -1.23% (inactive) in assay [5], -3.11% (inactive) in [6] and 14.5% (inactive) in assay [15].

Turning to `COS(C)(=O)=O`, the compound was classed as inactive in [13]. For the same compound, in assay [4], the Potency was 42.2 µM (active).
